Sampled rows, rich in hits. Any-hit rate of the full collection: about 6.2%.
MARV entry inh – blocks Marburg virus binding to or entry into cells. Marburg virus pseudotyped entry inhibition, cell reporter. Potency, µM (series often up to 37.8 µM), without a hit: at the highest dose activity change, negative = inhibition, usual class: inhibitors. 300,000 tested, 1.8% active. AID 540276; calls by dose curve; tested in HEK293 cells; further: potency means the concentration at half of the fitted maximal effect
HCMV antiviral – inhibitors of human cytomegalovirus. HFF cells, HCMV-luciferase reporter, 72 h; active compounds read low. activity change, negative = inhibition, % at 57.5 µM. 410,000 tested, 4.5% active. AID 1259415; in the data active means activity change below about -60%; inconclusive means no clear call, values can overlap the other calls; inactive means above about -39%
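Cell-based, HFFs, 1000 cells/well, 16 h 37C; cpds in DMSO + HCMV-luc, MOI 1 PFU/cell; 72 h 37C; OneGlo luminescence after 5 min RT; norm. to buffer vs Salinomycin 10uM.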
LASV entry inh – inhibitors of Lassa virus binding or cell entry. Lassa virus pseudotype entry inhibition, cell reporter. Potency, µM (titrated, usually from 37.9 µM), inactives show top-dose activity change, negative = inhibition, hits mostly inhibitors. 300,000 tested, 1.2% active. AID 540256; calls by dose curve; tested in HEK293 cells; further: potency means the concentration at half of the fitted maximal effect; nearly all actives have a fitted effect of over 50% in size
FMDV inh – foot and mouth disease virus antiviral activity; FMDV antiviral cell-based qHTS; Potency, µM (doses to about 57.9 µM), inactives show at the highest dose activity change, negative = inhibition, usual class: inhibitors; 410,000 tested, 1.2% active; AID 1159524; calls by dose curve; tested in HEK293T cells; further: read-out not given here; potency means the concentration at half of the fitted maximal effect; nearly all actives have a fitted effect of over 45% in size
Numbers without * were called inactive; ? = inconclusive; . = no result given; + = active, no number; ! = a repeat was not active; [ ] = another dose, or the depositor's remark. On the % scale 0 is the no-effect control and ±100 the full control effect.

SMILES	MARV entry inh	HCMV antiviral	LASV entry inh	FMDV inh
CC(C)(C)OC(=O)N1CCC(c2c(C(=O)Nc3ccc4c(c3)OCCO4)cnn2-c2ccc(F)cc2)CC1	.	-6	?	-4%
CCn1c(=O)cc(SCC(=O)N2CCN(Cc3ccc4c(c3)OCO4)CC2)c2ccccc21	1%	99	-19%	40µM*
CS(=O)(=O)c1cnc(-c2cccnc2)nc1N	1%[46.1 µM]	-91*	-8%	5%
CCn1c(C)c(C(C)=O)c(N2CCN(C(c3ccccc3)c3ccccc3)CC2)nc1=S	?	-18	?	32µM*
Nc1nonc1-n1nnc(C(=O)N/N=C/c2cccc(O)c2)c1CN1CCCC1	3%[46.1 µM]	-24	-6%[46.1 µM]	-11%
COc1ccc(-c2nc3c(C)cc(Br)cn3c2CC2CCCCC2)cc1OC	.	0	.	-19%
CCOc1ccc(S(=O)(=O)N2CCN(C(=O)c3ccc(Cl)c(S(=O)(=O)N4CCOCC4)c3)CC2)cc1	.	-60*	.	?
CCNC(=S)NNC(=O)c1cc(-c2ccc(OC)cc2)nc2ccccc12	0.65µM*	134	3.3µM*	11µM*
CCC1C/C(=C\c2cccnc2)C(=O)/C(=C/c2cccnc2)C1 (stereo not given)	5.8µM*	-98*	4.5µM*	3.5µM*
CCOc1ccccc1NS(=O)(=O)c1ccc(-c2cnc(C3CC3)o2)cc1	.	+	?	?
CCCN(CCC)C(=O)c1c[nH]c2ccc(S(=O)(=O)Nc3cc(C)cc(C)c3)cc2c1=O	-1%[46.1 µM]	11	15%[46.1 µM]	12%
CC(NC(=O)COC(=O)C1(C)CC1(Cl)Cl)c1ccccc1 (stereo not given)	.	-9	.	3%
O=C(OCc1ccccc1)c1cc(S(=O)(=O)N2CCCCC2)ccc1N1CCOCC1	?	-23	?	?
COc1ccc(Cl)cc1NC(=O)Cn1ncc2c3ccccc3n(C)c2c1=O	-5%[46.1 µM]	2	-9%[46.1 µM]	7%
O=C(Nc1ccc(Cl)c(C(F)(F)F)c1)c1ccncc1	?	-5	?	-12%
O=C(N/N=C/c1ccc2c(c1)OCO2)c1ccc(NC(=O)c2ccc(F)cc2)cc1	-13%[46.1 µM]	-86*	3%[46.1 µM]	2%
C=C1C(=O)[C@@]23[C@H](O)C[C@@H]4C(C)(C)CC[C@H](O)[C@]4(C)[C@@H]2C[C@H](O)[C@@H]1[C@H]3O	21µM*	-76*	?	?
COC(=O)c1cc(S(=O)(=O)N2CCOCC2)ccc1Sc1ccccc1N	2%	20	?	-19%
Cc1cc(=O)n2c3ccccc3n(C)c2n1	?	-1	25%	-3%
CCOc1ccc(CSCCNC(=S)Nc2ccc(OC)cc2)cc1	.	-81*	.	13%
O=C(CN1C(=O)NC2(CCc3ccccc32)C1=O)NCC(F)(F)F (stereo not given)	-2%[46.1 µM]	-6	23%[46.1 µM]	-4%
CC(NC1CCN(Cc2ccccc2)CC1)c1ccc(F)cc1 (stereo not given)	?	-3	?	-21%
CCc1nc2ccccc2c(C(=O)OCC(=O)N(CC(C)C)c2c(N)n(Cc3ccccc3)c(=O)[nH]c2=O)c1C	-20%	-19	-4%	-13%
O=C(c1cc(-c2ccco2)nn1-c1cccc(Cl)c1)N1CCCCC1	0%	-8	0%	-2%
O=C(CSc1nnc(NC(=O)c2ccc3c(c2)OCO3)s1)NCc1ccco1	7.1µM*	14	?	-33%
SMILES	MARV entry inh	HCMV antiviral	LASV entry inh	FMDV inh
CNc1oc(-c2ccc(Cl)cc2)nc1P(=O)(c1ccccc1)c1ccccc1	-38%	60	?	-27%
O=C(CN1CCOCC1)Nc1ccc2c(c1)CCC2	.	-4	.	12%
Oc1ccccc1N=Cc1c(O)ccc2ccccc12	-13%[46.1 µM]	-70*	-5%[46.1 µM]	-1%
O=C(NNc1ncccc1Cl)c1c(Cl)cccc1Cl	0%	-67*	7%	-4%
CC1CCCN(CCCNC(=O)c2cc(Sc3ccc(F)cc3)nc3ccccc23)C1 (stereo not given)	.	-71*	-17%[46.1 µM]	-15%
Cc1ccc(NC(=O)C2CCCN(C(=O)c3ccc(Cl)cc3)C2)cc1S(=O)(=O)N1CCOCC1 (stereo not given)	?	-72*	?	?
CS(=O)(=O)N1CCN(c2ccccc2NC(=O)c2ccc([N+](=O)[O-])o2)CC1	?	-83*	?	?
CN=c1scc(-c2ccccc2F)n1/N=C/c1ccc[nH]1	1µM*	-99*	?	126µM*
COc1ccc(S(=O)(=O)N2CCCCCC2)cc1C(=O)NCc1ccccc1Cl	-1%	-27	?	6%
Nc1c(C(=O)NC2CC2)c2nc3ccccc3nc2n1-c1ccc2c(c1)OCO2	-14%	-18	-5%	?
CCOC(=O)c1cccnc1SCC(=O)Nc1ccc(C)cc1	5%[46.1 µM]	46	24%	34%
COC(=O)c1cc(NC(=O)CN(c2cccc(OC)c2)S(=O)(=O)c2ccccc2)ccc1Cl	16µM*	?	10µM*	?
Oc1ccccc1C1=NN(c2ccccc2)C(c2ccc(F)cc2)C1 (stereo not given)	-10%[46.1 µM]	-74*	-23%[46.1 µM]	-30%
C=CCN1CCS(=O)(=O)N(Cc2ccccc2)[C@@H](C(C)C)C1=O	.	25	?	4%
O=C(Nc1ccccc1N1CCOCC1)c1ccc([N+](=O)[O-])cc1	9%	-101*	-15%	-3%
Cc1ccc(NC(=O)Cn2cc(C(=O)c3ccccc3)c3ccccc32)cc1	?	-91*	?	?
c1nc(N2CCOCC2)c2c3c(sc2n1)CCCC3	4%	-65*	0%	?
Cc1ccc(CNc2ncnc(N)c2[N+](=O)[O-])cc1	17%[46.1 µM]	-61*	.	2%
CN(C)CCNc1ncnc2c1ncn2[C@H]1CN(Cc2ccc(F)cc2)C[C@@H](CO)O1	.	-5	.	0%
O=C(CSc1nc(-c2ccccc2)no1)N1CCN(c2ccccc2)CC1	.	-9	1%[46.1 µM]	1%
COc1ccc(/C=C/CN2CCCC(CCC(=O)NCc3ccc(F)c(F)c3)C2)cc1 (stereo not given)	7.9µM*	-21	0%	-28%
Cc1ccnc2c1ccc1cccnc12	?	-98*	?	-8%
Cc1cccc(C)c1Nc1ncnc(N)c1[N+](=O)[O-]	16%	-23	4%	-17%
Cc1ccc(CNc2nc3ccccc3s2)s1	?	54	6.3µM*	-30%
Cc1c(NC(=O)C(C)Sc2nc(N)cc(=O)[nH]2)c(=O)n(-c2ccccc2)n1C (stereo not given)	.	-63*	.	-15%
SMILES	MARV entry inh	HCMV antiviral	LASV entry inh	FMDV inh
COc1ccc(-c2cc(C(=O)O)c(C)o2)cc1OC	?	-17	?	13µM*
CCCC(=O)Nc1ccc(C2C(=O)c3ccccc3C2=O)cc1	?	164	-50%	10µM*
Cc1ccc[n+](C(C)C(=O)c2ccc(Cl)cc2)c1 (stereo not given)	.	-5	.	-4%
COc1cc(/C=N/N2C(C)CCCC2C)cc(Br)c1O (stereo not given)	5%[46.1 µM]	-29	?	-1%
Cc1cc(O)cc(O)c1C(=O)Cc1ccccc1	?	-71*	?	0%
Cc1c(Cl)cccc1-n1c(SCC(=O)NCc2ccccc2)nc2n[nH]c(C)c2c1=N	.	-61*	-27%[46.1 µM]	-21%
COc1ccc(C(=O)Nc2ccc(/C(C)=N/NC(=O)c3ccccc3O)cc2)cc1OC	13µM*	-3	13%	-4%
CCOC(=O)C1=C(Cc2ccc(Cl)cc2)C(=O)c2ccccc2C1=O	?	.	23µM*	?

Compound activity from PubChem BioAssay.
